In this assay the target is PUM1 PUF domain R1-RRT (Homo sapiens, UniProt Q14671 828-1176, S863R;Q867T). Briefly: yeast three-hybrid, YBZ-1, SC-Leu-His + 0.5 mM 3-AT, 4 days. The note with it: tags: N-Gal4 AD-HA kept; label: inside an RPR1-promoter hybrid RNA with tandem MS2 sites; ssRNA. The method, boiled down:
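Pumilio-1 PUF domain libraries, randomized (NNK) at the three base-contacting residues of each repeat, were co-expressed with matching RNA elements from a centromeric plasmid in strain YBZ-1 (LexA–MS2 coat fusion, HIS3 reporter). Transformants were plated on SC-Leu (input) and SC-Leu-His + 0.5 mM 3-AT (selection) for four days, and repeat regions were PCR-amplified and Illumina-sequenced. The interaction score is the log2 change in variant frequency from input to selection, with pseudocount 1 where absent.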
Sequence of PUM1 PUF domain R1-RRT (Q14671 828-1176 S863R/Q867T): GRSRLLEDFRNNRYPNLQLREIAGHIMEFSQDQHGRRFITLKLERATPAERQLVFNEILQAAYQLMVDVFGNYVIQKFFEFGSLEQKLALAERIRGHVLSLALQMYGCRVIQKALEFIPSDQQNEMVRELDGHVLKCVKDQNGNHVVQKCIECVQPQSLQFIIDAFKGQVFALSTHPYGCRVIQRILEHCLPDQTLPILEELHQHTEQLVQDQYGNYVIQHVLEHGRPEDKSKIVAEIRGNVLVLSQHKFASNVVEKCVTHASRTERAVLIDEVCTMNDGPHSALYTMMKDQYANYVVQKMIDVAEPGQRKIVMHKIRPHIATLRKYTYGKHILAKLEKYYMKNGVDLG
For the sequence “GGCUAGAACUAGUGGAUCCCCCGGCGCCCGGCGGCUCGAGCCCGGGUAAGUGUAAAUUGUCUGCAUGCCGCCGGGCGCCAUGCCUGCAGGUCGACUCUAGAAAACAUG”, the binding signal is 4.21 log2 enrichment (interaction score).

With “GGCUAGAACUAGUGGAUCCCCCGGCGCCCGGCGGCUCGAGCCCGGGUAAGUGUAAAUGGUCUGCAUGCCGCCGGGCGCCAUGCCUGCAGGUCGACUCUAGAAAACAUG”, the binding signal was 1.65 log2 enrichment (interaction score).

Consider “GGCUAGAACUAGUGGAUCCCCCGGCGCCCGGCGGCUCGAGCCCGGGUAAGUGUAAAUCGUCUGCAUGCCGCCGGGCGCCAUGCCUGCAGGUCGACUCUAGAAAACAUG”, for which the binding signal was 4.11 log2 enrichment (interaction score).

Values taken from publication PMC8384837, “Expanding the binding specificity for RNA recognition by a PUF domain”.
